GPR151 ag = activators of human GPR151; AID 1508602; Q8TDV0; activation, % at 11.2 µM; 1% of 650,000 active; PathHunter beta-arrestin GPR151 cells, luminescence; in the data active means activation above about 4.9%
MITF inh = human MITF inhibition, primary screen; AlphaScreen MITF homodimerization, bead proximity signal; inhibition, % at 2.6 µM; 0.91% of 650,000 active; in the data active means inhibition above about 50%
TEAD-YAP inh = TEAD-YAP interaction inhibition; HEK-TIYL cells, TEAD-Gal4/YAP UAS-luciferase luminescence; inhibition, % at 9.12 µM; 1.4% of 640,000 active; AID 1259422; in the data active means inhibition above about 32%
FBW7 act = human FBW7 E3 ligase activation, primary screen | Q969H0 | AlphaScreen FBW7–phospho-cyclin E peptide binding, activator screen | normalized activity (activation), % at 26.1 µM | 0.13% of 650,000 active | AID 1259310; in the data active means normalized activity above about 1.9%;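 further: purified mutant Fbw7 with reduced substrate affinity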
GPR151 conf act = human GPR151 activation, confirmation screen | shares compounds with GPR151 ag | GPR151 PathHunter beta-arrestin cells, luminescence, 90 min; % of EA-reagent control over plate median | activation, % at 11.2 µM | 6,700 tested, under 10 active | AID 1508609;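 active means mean percent activation across replicates above the confirmation screen cutoff of 4.91%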
GPR119 ag = GPR119 activation, counter-screen for GPR151 activators. shares compounds with GPR151 ag. GPR119 PathHunter beta-arrestin cells, luminescence, 90 min; 0 = compound-well median, 100 = enzyme-acceptor control. 0.3% of 6,700 active. activation, % at 11.2 µM;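 active means mean percent activation in the counterscreen above 29.09%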;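 further: counterscreen on off-target GPR119 to flag nonselective hits from the GPR151 activator screen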
Target sequence (Q8TDV5 whole entry, looked up): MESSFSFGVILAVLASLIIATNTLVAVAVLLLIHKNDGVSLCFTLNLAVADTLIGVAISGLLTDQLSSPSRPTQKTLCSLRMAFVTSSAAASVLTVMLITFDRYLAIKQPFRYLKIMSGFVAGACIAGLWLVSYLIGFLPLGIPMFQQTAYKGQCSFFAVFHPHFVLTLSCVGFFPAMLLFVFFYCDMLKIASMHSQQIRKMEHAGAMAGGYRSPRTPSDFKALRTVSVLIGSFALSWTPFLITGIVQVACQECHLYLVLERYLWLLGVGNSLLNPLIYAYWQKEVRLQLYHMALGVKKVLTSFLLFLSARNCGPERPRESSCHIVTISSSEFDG
A number is an active result; n = inactive; x = no result given; ! = not confirmed by another sample. Shown are actives, neighbours in structure and some others; about 3.5% of the full set was active somewhere.

SMILES	GPR151 ag	MITF inh	TEAD-YAP inh	FBW7 act	GPR151 conf act	GPR119 ag
Cc1ccc(S(=O)(=O)N(CC(O)Cn2nc(C)cc2C)c2cccc([N+](=O)[O-])c2)cc1 (stereo not drawn)	5.8	n	n	n	n	n
COC(=O)[C@@H](NC(=O)c1cc(COc2c(F)cccc2F)on1)c1ccccc1	n	n	n	n	x	x
COc1cc2ccccc2cc1C(=O)Nc1sc2c(c1C(N)=O)CCN(C)C2	n	n	n	n	x	x
CCOC(=O)C1CC2CN(C(=O)c3ccccc3)CC(C1)C2=O (stereo not drawn)	n	n	n	n	x	x
COc1ccc(OC)c(C2C(C(N)=O)=C(C)Nc3nc(CCCO)nn32)c1 (stereo not drawn)	7.7	n	n	n	n	n
Cn1c2c(c(=O)n(C)c1=O)C(c1ccc(Cl)cc1)C1=C(CC(C)(C)CC1=O)N2 (stereo not drawn)	5.5	n	n	n	n	n
COC(=O)CSCC(=O)Nc1nc2ccccc2s1	n	n	n	n	x	x
O=C(CCCn1sc2ccccc2c1=O)NCc1ccccc1F	n	n	n	n	x	x
O=C(NC(=S)Nc1ccc(F)c([N+](=O)[O-])c1)c1ccco1	n	n	n	n	x	x
C=CCC1C=CCC(CC=C)N1C(=O)c1ccccc1[N+](=O)[O-] (stereo not drawn)	9.2	n	n	n	n	n
Cc1ccc(NC(=S)N(Cc2ccccc2)Cc2cccs2)cc1	n	n	n	n	x	x
CCC(Sc1c[nH]c2ccccc12)C(=O)O (stereo not drawn)	5.5	n	n	n	n	n
CCC(C)c1ccc(NC(=S)NN2CCOCC2)cc1 (stereo not drawn)	23	n	n	n	n	n
Cc1ccc(-c2ocnc2C(N)=O)cc1	n	n	n	n	x	x
CCN(CC)S(=O)(=O)c1ccc(C(=O)Nc2c3c(nn2C(C)(C)C)CSC3)cc1	n	n	n	n	x	x
O=C(c1nc2sccn2c1CNCCc1ccncc1)N1CCCCCCC1	n	n	n	n	x	x
COc1ccc(-n2cc(-c3ccccc3)c3c(NCCc4ccc(OC)c(OC)c4)ncnc32)cc1	5.1	n	n	n	n	n
COC(=O)c1ccc(NC(=O)C2CC(=O)N(Cc3ccc4c(c3)OCO4)C(=Nc3cccc(C(F)(F)F)c3)S2)cc1 (stereo not drawn)	6.4	n	n	n	n	n
O=C(NNS(=O)(=O)c1ccc2ccccc2c1)c1ccc(Br)cc1	n	n	n	n	x	x
Cc1cnc(Nc2ccc(C(F)(F)F)cc2)nc1Nc1ccc2c(c1)OCO2	n	n	n	n	x	x
COc1ccc(C(=O)N2CCN(Cc3cc(OC)c(OC)c(OC)c3)CC2)cc1OC	n	n	n	n	x	x
CCCCn1c2ccccc2c2nc3cc(OC)c(OC)cc3nc21	n	n	n	n	x	x
Cc1ccc(C)c(OCC(=O)O/N=C(\N)c2ccc(I)cc2)c1	5.5	n	n	n	n	n
O=C(/C=C\c1ccc([N+](=O)[O-])cc1)Nc1nnc(-c2cccs2)o1	6.7	n	n	n	n	n
CCOC(=O)c1c(NC(=O)c2ccc(OC)cc2OC)sc2c1CC(C)(C)NC2(C)C	5.6	n	n	n	n	n
SMILES	GPR151 ag	MITF inh	TEAD-YAP inh	FBW7 act	GPR151 conf act	GPR119 ag
CCOc1ccc2nc(C(=O)N3CCCCC3)sc2c1	11.3	n	n	n	n	n
COC(=O)C1=C(C)N(c2ccc(C(C)C)cc2)C(=O)/C1=C\c1ccco1	6.0	n	n	n	n	n
Cc1cc(C(=O)COC(=O)C23CC4CC(CC(O)(C4)C2)C3)c(C)n1-c1ccccc1F	n	n	n	n	x	x
CC1=Nc2ccccc2/C1=C/c1c(N)n2ncsc2nc1=O	n	n	n	n	x	x
CCOC(=O)N1CCN(C(=S)Nc2ccc(C)cc2)CC1	6.0!	n	n	n	n	n
CC1CCCN(S(=O)(=O)c2cccs2)C1 (stereo not drawn)	10	n	n	n	n	n
CCOc1ccc(-c2csc(/C(C#N)=C/c3ccccc3OCC)n2)cc1	6.2	n	n	n	n	n
Cc1cccc(NC(=O)CCCCCN2C(=O)c3ccccc3C2=O)c1	n	n	n	n	x	x
CCCN(CCC)CCCn1cnc2c([nH]c3ccc(F)cc32)c1=O	n	n	n	n	x	x
Cc1ccc(C(c2nnnn2CCc2ccccc2)N2CCOCC2)cc1 (stereo not drawn)	6.8	n	n	n	n	n
c1ccc(CN2CCC(N3CCN(C4CCCC4)CC3)CC2)cc1	5.1	n	n	n	n	n
O=C(CCC1CCCCC1)NNC(=O)c1cnccn1	6.5	n	n	n	n	n
O=[N+]([O-])c1cccc(/C=N/Nc2nnnn2-c2ccccc2)c1	n	n	n	n	x	x
COc1ccc(CNc2ccnc3c(-c4cccc(C(=O)NCCN(C)C)c4)cnn23)cc1	n	n	n	n	x	x
COc1ccc(C2C=C(c3ccc(Cl)cc3)Nc3nnnn32)cc1OC (stereo not drawn)	n	n	n	n	x	x
COc1ccc(Cl)cc1NC(=O)CSc1nccn1-c1ccccc1C	5.2	n	n	n	n	n
O=c1[nH]c2cc(Cl)c(Cl)cc2[nH]c1=O	5.5	n	n	n	n	n
O=C(Nc1cccc(O)c1)c1cc([N+](=O)[O-])ccc1Cl	6.4	n	n	n	n	n
NS(=O)(=O)c1ccc(NC(=O)CSc2ccc([N+](=O)[O-])cn2)cc1	7.9	n	n	n	n	n
COC(=O)C1=C(C)N(Cc2ccccc2)C(=O)N[C@H]1c1cccc(C(F)(F)F)c1	8.6	n	x	n	n	n
CCCNc1nc(Nc2ncccn2)nc2c1ncn2-c1ccsc1	n	n	n	n	x	x
CCOC(=O)C1CCN(C(=O)/C=C/c2ccc([N+](=O)[O-])cc2)CC1	n	n	n	n	x	x
COc1ccc(-c2csc3ncnc(NCCCO)c23)cc1	n	n	n	n	x	x
Cc1ccc(-c2c(NCCN3CCCC3)c(=O)c2=O)cc1	n	n	n	n	x	x
O=C(NCSc1ncccn1)c1ccccc1	7.6	n	n	n	n	n
COc1ccc(CCN(C)CCCC(C#N)(c2cc(OC)c(OC)c(OC)c2)C(C)C)cc1OC (stereo not drawn)	5.6	n	n	n	n	n
O=C(Cc1ccccc1)N1CCC(=O)N(CC2CC2)CC1	9.9	n	n	n	n	n
COc1cccc(CCN2C(=O)CCC2CCNCc2cccc(F)c2)c1 (stereo not drawn)	5.1	n	n	n	n	n
COc1ccc(/C=C/C(=O)Nc2cc([N+](=O)[O-])ccc2OC)cc1Br	5.4	n	n	n	n	n
Cc1ccc(-c2nc(CSCC(=O)N3CCN(C(=O)c4ccco4)CC3)c(C)o2)cc1	n	n	n	n	x	x
